Test results from PubChem BioAssay AID1159580 (chemical genetic matrix, 2015).
Where “and” joins values, the source holds several entries; their conditions need not be identical. Equal values may be shown once. The campaign covered roughly 5,500 compounds. About 2,000 (36%) were called active. Another 18% or so got no clear call; they are omitted. Rule as the data show it: active = normalized growth mostly below about 0.91 (no sharp cut-off); inconclusive = no clear call, values can overlap the other calls; inactive = mostly above about 0.92. This is one part of the list.

Test: chemical genetic growth profiling, strain panel (AID 1159580);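 also: tested at 20 µM; growth read once vehicle control cultures reached saturation at 30 °C; 1 = growth at the plate median or of vehicle wells; lower values mean less growth of the strain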
Conditions: S. cerevisiae deletion strains, growth OD

Measured: normalized growth

O=c1cc[nH]c(=S)[nH]1
inactive: locus YAL013W, strain DEP1, stronger effect = lower value 1.03 | locus YAL021C, strain ccr4, stronger effect = lower value 1.03 | locus YAL026C, strain drs2, stronger effect = lower value 0.987 | locus YAL030W, strain snc1, stronger effect = lower value 1 | locus YBL061C, strain skt5, stronger effect = lower value 1 | locus YBR009C, strain hhf1, stronger effect = lower value 0.964 | locus YBR021W, strain FUR4, stronger effect = lower value 1.02 | locus YBR023C, strain chs3, stronger effect = lower value 1.01 | locus YBR171W, strain sec66, stronger effect = lower value 1.01 | locus YBR229C, strain ROT2, stronger effect = lower value 1.01 | locus YBR231C, strain swc5, stronger effect = lower value 1.02 | locus YBR279W, strain paf1, stronger effect = lower value 0.997 | locus YCL011C, strain gbp2, stronger effect = lower value 0.997 | locus YCL016C, strain dcc1, stronger effect = lower value 1 | locus YCL029C, strain bik1, stronger effect = lower value 1.01 | locus YCL061C, strain MRC1, stronger effect = lower value 1.03 | locus YCL069W, strain vba3, stronger effect = lower value 1.01 | locus YCR088W, strain abp1, stronger effect = lower value 1.01 | locus YDL005C, strain med2, stronger effect = lower value 1.04 | locus YDL035C, strain GPR1, stronger effect = lower value 1.02 | locus YDL040C, strain nat1, stronger effect = lower value 1.01 | locus YDL074C, strain BRE1, stronger effect = lower value 1.03 | locus YDL101C, strain DUN1, stronger effect = lower value 1.03 | locus YDL134C, strain PPH21, stronger effect = lower value 1.02 | locus YDL185W, strain tfp1, stronger effect = lower value 1.01 | locus YDL192W, strain arf1, stronger effect = lower value 1.02 | locus YDR001C, strain nth1, stronger effect = lower value 1 | locus YDR069C, strain doa4, stronger effect = lower value 1.04 | locus YDR101C, strain arx1, stronger effect = lower value 1.01 | locus YDR137W, strain rgp1, stronger effect = lower value 1.04 | locus YDR150W, strain NUM1, stronger effect = lower value 1.01 | locus YDR159W, strain sac3, stronger effect = lower value 1.02 | locus YDR162C, strain NBP2, stronger effect = lower value 1.02 | locus YDR195W, strain ref2 1.03 | locus YDR297W, strain sur2, stronger effect = lower value 1.01 | locus YDR318W, strain mcm21, stronger effect = lower value 1.03 | locus YDR334W, strain swr1, stronger effect = lower value 1 | locus YDR335W, strain msn5, stronger effect = lower value 1.01 | locus YDR388W, stronger effect = lower value 1 | locus YDR392W, strain spt3, stronger effect = lower value 0.962 | locus YDR502C, strain sam2, stronger effect = lower value 1.03 | locus YEL003W, strain gim4, stronger effect = lower value 1 | locus YEL037C, strain rad23, stronger effect = lower value 0.991 | locus YEL061C, strain CIN8 (second series), stronger effect = lower value 1 | locus YEL061C, strain CIN8, stronger effect = lower value 1.01 | locus YER015W, strain faa2, stronger effect = lower value 1.01 | locus YER016W, strain bim1, stronger effect = lower value 1.01 | locus YER110C, stronger effect = lower value 1 | locus YER111C, strain swi4, stronger effect = lower value 1.01 | locus YER155C, strain BEM2 (second series), stronger effect = lower value 1.04 | locus YER155C, strain BEM2, stronger effect = lower value 1.01 | locus YER167W, strain BCK2, stronger effect = lower value 1.02 | locus YFR010W, strain ubp6, stronger effect = lower value 0.997 | locus YGL078C, strain dbp3, stronger effect = lower value 1.01 | locus YGL086W, strain mad1, stronger effect = lower value 1 | locus YGL167C, strain pmr1, stronger effect = lower value 1 | locus YGL173C, strain kem1, stronger effect = lower value 1.01 | locus YGL227W, strain vid30, stronger effect = lower value 1.01 | locus YGL240W, strain doc1, stronger effect = lower value 1.07 | locus YGL248W, strain PDE1, stronger effect = lower value 1.01 | locus YGL253W, strain hxk2, stronger effect = lower value 1.03 | locus YGR078C, strain PAC10, stronger effect = lower value 1.03 | locus YGR135W, strain pre9, stronger effect = lower value 1.02 | locus YGR229C, strain SMI1, stronger effect = lower value 1.03 | locus YGR252W, strain gcn5, stronger effect = lower value 1.09 | locus YHR013C, strain ard1, stronger effect = lower value 1.04 | locus YHR027C, strain rpn1, stronger effect = lower value 1 | locus YHR030C, strain SLT2, stronger effect = lower value 1.02 and 0.995 | locus YHR079C, strain IRE1 (second series), stronger effect = lower value 0.999 | locus YHR079C, strain IRE1, stronger effect = lower value 1.01 | locus YHR094C, strain hxt1, stronger effect = lower value 0.983 | locus YHR129C, strain ARP1, stronger effect = lower value 1.01 | locus YHR142W, strain chs7, stronger effect = lower value 0.987 | locus YHR200W, strain rpn10, stronger effect = lower value 1.02 | locus YIL066C, strain RNR3, stronger effect = lower value 1.03 | locus YIL073C, strain SPO22, stronger effect = lower value 1.03 | locus YIL125W, strain kgd1, stronger effect = lower value 1.01 | locus YIR030C, strain dcg1, stronger effect = lower value 1.01 | locus YJL092W, strain hpr5, stronger effect = lower value 1 | locus YJL095W, strain BCK1 (second series), stronger effect = lower value 1.01 | locus YJL095W, strain BCK1, stronger effect = lower value 1.04 and 1.01 | locus YJL115W, strain asf1, stronger effect = lower value 1.01 | locus YJL129C, strain trk1, stronger effect = lower value 1.01 | locus YJL134W, strain LCB3, stronger effect = lower value 1.01 | locus YJL154C, strain vps35, stronger effect = lower value 1.01 | locus YJL164C, strain tpk1, stronger effect = lower value 0.983 | locus YJL166W, strain qcr8, stronger effect = lower value 1.03 | locus YJL168C, strain set2, stronger effect = lower value 0.997 | locus YJL187C, strain SWE1 (second series), stronger effect = lower value 1.04 | locus YJL187C, strain SWE1, stronger effect = lower value 1.01 | locus YJR043C, strain POL32, stronger effect = lower value 1.02 | locus YJR066W, strain TOR1, stronger effect = lower value 0.917
